# Assays:
# Settings in all cases: concentration: 1 μM,replicates: in singlicate; n = 1
# HASPIN = system: T1, HASPIN
# T1 construct: gene GSG2
# HCK = system: HCK
# HIPK1 = system: HIPK1
# HIPK2 = system: HIPK2
# HIPK3 = system: HIPK3
# HIPK4 = system: HIPK4
# HPK1 = system: HPK1
# HUNK = system: HUNK
# ICK = system: ICK
# IGF1R = system: IGF1R
# IKK-alpha = system: T2, IKK-alpha
# T2 construct: gene CHUK
# IKK-beta = system: T3, IKK-beta
# T3 construct: gene IKBKB
# IKK-epsilon = system: T4, IKK-epsilon
# T4 construct: gene IKBKE
# INSRR = system: INSRR
# INSR = system: INSR
# IRAK1 = system: IRAK1
# IRAK3 = system: IRAK3
# IRAK4 = system: IRAK4
# ITK = system: ITK
# [1] = system: JAK1(JH1domain-catalytic)
# 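Also: KINOMEscan kinase panel screen.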
Compound,%Inh (HASPIN),%Inh (HCK),%Inh (HIPK1),%Inh (HIPK2),%Inh (HIPK3),%Inh (HIPK4),%Inh (HPK1),%Inh (HUNK),%Inh (ICK),%Inh (IGF1R),%Inh (IKK-alpha),%Inh (IKK-beta),%Inh (IKK-epsilon),%Inh (INSRR),%Inh (INSR),%Inh (IRAK1),%Inh (IRAK3),%Inh (IRAK4),%Inh (ITK),%Inh [1]
COc1cccc(OC)c1C(=O)Nc1cccc(-c2nn3ccccc3c2-c2ccnc(Nc3cccc(F)c3)n2)c1 [GSK361065],0%,30%,31%,0%,0%,84%,2%,15%,0%,7%,0%,0%,4%,0%,0%,0%,0%,0%,93.8%,0%
Cn1ccc2ncnc(Oc3ccc(NC(=O)Nc4cccc(C(F)(F)F)c4)c(F)c3)c21,1%,31%,44%,0%,0%,94.3%,48%,0%,0%,4%,44%,0%,0%,6%,2%,0%,0%,0%,3%,11%
OCCn1cc(-c2cnc3nnn(Cc4ccc5ncccc5c4)c3n2)cn1,0%,25%,6%,0%,0%,3%,0%,0%,0%,0%,3%,0%,0%,0%,0%,0%,0%,0%,0%,0%
CN(c1ccc2c(c1)nc(NCc1ccc(F)cc1)n2C)c1ccnc(Nc2ccc(CS(C)(=O)=O)cc2)n1.Cl [GW813244],28%,47%,53%,25%,47%,79%,60%,5%,7%,13%,15%,0%,0%,15%,27%,49%,1%,0%,0%,38%
Cc1ccc2c(-c3ccnc(Nc4ccc(C(F)(F)F)cc4)n3)cnn2n1 [GW819776],12%,30%,89%,80%,79%,43%,0%,0%,66%,7%,38%,10%,0%,1%,14%,73%,4%,0%,10%,4%
CC(C(=O)NC1CCN(c2ccnc(Nc3ccc(F)cc3)n2)C1)c1ccc(Cl)cc1 (centres unmarked) [GSK1379713],30%,0%,0%,6%,0%,0%,49%,0%,0%,0%,0%,0%,0%,10%,0%,0%,0%,0%,10%,5%
CC(=O)Nc1ccc(-c2cc3ncnc(SCC(=O)O)c3s2)cc1,13%,15%,96.7%,97.5%,95.1%,95.6%,11%,0%,60%,0%,0%,0%,0%,10%,0%,78%,52%,0%,2%,0%
Nc1nccc(-c2ccc3c(N)n[nH]c3c2)n1 [GSK1034945],90.5%,0%,0%,0%,34%,34%,52%,0%,0%,0%,76%,53%,18%,0%,0%,45%,33%,23%,14%,0%
COC(=O)Nc1nc2cc(Oc3ccc(NC(=O)Nc4cc(C(F)(F)F)ccc4Cl)cc3)ccc2[nH]1.Cl [GW697465],13%,0%,0%,0%,3%,86%,63%,17%,0%,0%,35%,16%,0%,0%,0%,23%,0%,8%,12%,21%
O=C(Nc1n[nH]c2cc(-c3ccco3)ccc12)C1CC1 [SB-737447],0%,5%,39%,50%,31%,6%,3%,0%,66%,0%,0%,0%,0%,5%,2%,0%,0%,0%,0%,2%
N#Cc1cccc(C(=O)NC2CCN(c3ccnc(Nc4ccc(F)cc4)n3)C2)c1 (centres unmarked) [GSK1379708],0%,0%,0%,3%,0%,0%,40%,7%,0%,0%,16%,16%,0%,0%,4%,17%,27%,2%,2%,17%
COC(=O)c1cccc(NC(=O)NC2CCN(c3ccnc(Nc4cc(OC)c(OC)c(OC)c4)n3)C2)c1 (centres unmarked) [GSK1379767],15%,5%,0%,0%,6%,0%,72%,0%,0%,3%,0%,0%,40%,0%,11%,62%,79%,11%,11%,9%
Cn1ccc2ncnc(Oc3ccc(NC(=O)Nc4cnn(C(C)(C)C)c4)c(Cl)c3)c21,35%,33%,26%,16%,0%,1%,5%,0%,0%,25%,29%,17%,10%,3%,11%,43%,0%,20%,2%,6%
C[C@@H](Oc1cc(-n2cnc3cc(-c4cnn(C)c4)ccc32)sc1C(N)=O)c1ccccc1Cl [GSK580432],0%,64%,20%,0%,4%,1%,91.3%,0%,0%,0%,0%,8%,4%,1%,0%,45%,34%,25%,23%,0%
COc1cc2c(Nc3ccc(NC(=O)c4ccccc4)cc3)ncnc2cc1OCCCN1CCOCC1 [GSK301329],0%,0%,15%,0%,3%,79%,15%,0%,2%,15%,0%,4%,0%,0%,0%,5%,26%,11%,26%,0%
COC(=O)c1cccc(NC(=O)NC2CCN(c3ccnc(NCc4ccc(F)cc4)n3)CC2)c1 [GSK1379860],17%,35%,0%,47%,10%,0%,24%,0%,0%,0%,26%,8%,0%,0%,0%,0%,0%,12%,15%,8%
Cc1nnc(-c2ccc3occ(-c4ccc(S(C)=O)cc4)c3n2)o1 (centres unmarked),6%,0%,46%,0%,0%,0%,0%,0%,0%,10%,0%,0%,0%,0%,0%,0%,0%,0%,8%,8%

Compound,%Inh (HASPIN),%Inh (HCK),%Inh (HIPK1),%Inh (HIPK2),%Inh (HIPK3),%Inh (HIPK4),%Inh (HPK1),%Inh (HUNK),%Inh (ICK),%Inh (IGF1R),%Inh (IKK-alpha),%Inh (IKK-beta),%Inh (IKK-epsilon),%Inh (INSRR),%Inh (INSR),%Inh (IRAK1),%Inh (IRAK3),%Inh (IRAK4),%Inh (ITK),%Inh [1]
O=C1NCCc2[nH]c(-c3ccncc3)cc21,100%,20%,91.5%,97.2%,95.5%,–,7%,0%,29%,0%,88%,40%,2%,0%,8%,98.6%,0%,0%,0%,6%
Cn1ccc2ncnc(Oc3ccc(NC(=O)Nc4ccnc(C(F)(F)F)c4)c(Cl)c3)c21,9%,0%,35%,0%,0%,0%,0%,8%,0%,2%,46%,13%,0%,3%,5%,14%,0%,12%,0%,1%
CN(c1ccccc1CNc1nc(Nc2ccc3c(c2)CC(=O)N3)ncc1C(F)(F)F)S(C)(=O)=O,0%,3%,83%,80%,64%,89%,76%,0%,0%,88%,0%,0%,35%,69%,93.5%,26%,65%,27%,56%,74%
O=C(Nc1cccc(C(F)(F)F)c1)c1cccc(Oc2ccc3nccn3n2)c1,0%,52%,0%,8%,20%,65%,0%,0%,31%,20%,0%,0%,0%,22%,2%,25%,0%,13%,21%,2%
CN1CCN(CCCNc2nccc(-c3c(-c4ccc(F)cc4)nn4cc(C(N)=O)ccc34)n2)CC1 [GW622475],0%,8%,5%,0%,27%,0%,13%,6%,12%,0%,0%,0%,39%,0%,2%,29%,0%,11%,10%,5%
COc1ccc(Nc2nccc(N3CCC(NC(=O)c4cccc(C#N)c4)C3)n2)cc1 (centres unmarked) [GSK1379730],6%,5%,0%,0%,0%,2%,42%,0%,0%,0%,0%,6%,0%,0%,0%,10%,0%,3%,14%,6%
O=C(NOCC1CC1)c1cc(Br)c(F)c(F)c1Nc1ccc(I)cc1Cl,0%,8%,20%,0%,0%,0%,14%,8%,0%,0%,0%,0%,0%,0%,0%,0%,0%,0%,2%,7%
Cc1n[nH]c2cc(Nc3ccnc(Nc4cccc(CN5CCOCC5)c4)n3)ccc12 [GW682569],20%,25%,0%,0%,26%,3%,24%,0%,0%,0%,0%,25%,38%,0%,7%,79%,89%,87%,1%,48%
CC(=O)c1c(-c2ccncc2)[nH]c(-c2ccncc2)c1C [GW493036],85%,0%,53%,0%,65%,86%,11%,26%,18%,0%,35%,30%,2%,0%,0%,85%,0%,32%,13%,12%
Cc1ccc(CC(=O)N2CCc3cc(-c4cn(C)c5ncnc(N)c45)ccc32)cc1 [GSK2634758],5%,0%,6%,0%,13%,5%,63%,1%,0%,18%,1%,0%,36%,12%,4%,13%,0%,0%,13%,6%
NC(=O)c1ccc(-c2cc3ncnc(SCC(=O)O)c3s2)cc1,0%,13%,94.8%,96.1%,92%,79%,2%,0%,10%,0%,0%,0%,0%,0%,0%,70%,9%,0%,0%,0%
Cn1ccc2ncnc(Oc3ccc(NC(=O)Nc4cc(C(C)(C)C)on4)c(Cl)c3)c21,5%,66%,36%,34%,0%,28%,30%,2%,15%,15%,17%,9%,0%,19%,20%,61%,17%,33%,16%,6%
Cc1cccc(-c2nc(Nc3ccncc3)c3sccc3n2)n1 [GW869641],44%,25%,21%,13%,37%,13%,16%,20%,32%,8%,32%,22%,0%,5%,31%,18%,0%,0%,12%,0%
CCn1c(-c2nonc2N)nc2cncc(Br)c21 [SB-738004],99.4%,3%,47%,74%,74%,0%,42%,27%,7%,0%,12%,0%,26%,0%,0%,63%,0%,0%,0%,18%
C[C@@H](Oc1cc(-n2cnc3cc(-c4ccncc4)ccc32)sc1C(N)=O)c1ccccc1Cl [GSK479719],75%,9%,0%,0%,15%,24%,72%,0%,4%,14%,37%,50%,0%,0%,0%,48%,0%,26%,11%,0%
O=c1[nH]cc(-c2ccc(O)cc2)c2sc(-c3ccncc3)cc12 [GSK1033723],88%,0%,67%,72%,90.1%,22%,44%,0%,0%,0%,0%,0%,9%,0%,100%,59%,1%,5%,0%,35%

# From article PMC5540273 (PLoS ONE, 2017)
